# Screening data as filed in PubChem BioAssay.
# Most compounds without a hit are left out; they make up all but 12% or so of the library.
# JMJD2A Tudor inh: qHTS Assay for Inhibitors of JMJD2A-Tudor Domain. AlphaScreen JMJD2A-Tudor / H3K4me3 peptide binding. Potency, µM (top dose mostly 114 µM), without a hit: at the top dose activity change, negative = inhibition, usual class: inhibitors. 390,000 compounds, 4.4% hits; note: % is set by controls: 0 for no effect and ±100 for the full control effect; nearly all actives have a fitted effect of over 50% in size
# Sfp inh: qHTS Assay for Inhibitors of Bacillus subtilis Sfp phosphopantetheinyl transferase (PPTase). AID 1490, 2009. Biochemical Sfp PPTase activity, qHTS. 4'-phosphopantetheinyl transferase ffp (Bacillus subtilis), Q9F4F7. Potency, µM, without a hit: largest response in the series, negative = inhibition, actives largely listed as inhibitors. 310,000 compounds, 3.5% hits;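 note: the enzyme is Sfp with the accession as filed and its product quenches rhodamine fluorescence; 0% = enzyme reaction without inhibitor and -100% = no enzyme wells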
#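 Reaction rates are the 30-min fluorescence difference (ex 525, em 598 nm) in wells containing 15 nM Sfp, 5 uM rhodamine-CoA and 12.5 uM BHQ-2-YbbR at pH 7.6 with 10 mM MgCl2.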
# G9a inh: qHTS Assay for Inhibitors of Histone Lysine Methyltransferase G9a. G9a H3K9 monomethylation, AlphaScreen, 2 h. 350,000 compounds, 8.8% hits. AID 504332, 2011. Histone-lysine N-methyltransferase EHMT2 (Homo sapiens), Q96KQ7. Potency, µM (series often up to 102 µM), without a hit: top-dose activity, negative = inhibition, actives largely listed as inhibitors; note: % is set by controls: 0 for no effect and ±100 for the full control effect; nearly all actives have a fitted effect of over 75% in size
#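 Methyltransferase reactions run at room temperature for 2 h (20 nM enzyme, 500 nM biotin-H3K9 peptide, 20 uM SAM) after a 15 min compound preincubation; product detected by AlphaScreen beads and anti-H3K9me1 antibody.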
# BAZ2B block: qHTS Assay for Inhibitors of BAZ2B; Bromodomain adjacent to zinc finger domain protein 2B (Homo sapiens), Q9UIF8; AlphaScreen BAZ2B-H3K14Ac peptide displacement; Potency, µM (titrated, usually from 114 µM), for inactives: top-dose activity change, negative = inhibition, actives largely listed as inhibitors; 360,000 compounds, 4.4% hits; note: % is set by controls: 0 for no effect and ±100 for the full control effect; nearly all actives have a fitted effect of over 60% in size
#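 Compounds, titrated to a top concentration of 110 uM, were incubated 30 min at room temperature with preformed BAZ2B/acetyl-K14 H3 peptide complex (50 nM each). Proximity signal was measured by AlphaScreen after 20 min with beads.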
# HP1b chromo inh: HTS for Inhibitors of HP1-beta Chromodomain Interactions with Methylated Histone Tails. Chromobox protein homolog 1 (Homo sapiens), P83916. AlphaScreen HP1-beta / biotin-H3K9me3 peptide binding. Potency, µM (titrated, usually from 114 µM), for inactives: top-dose activity change, negative = inhibition, most hits filed as inhibitors. 390,000 compounds, 0.56% hits; note: nearly all actives have a fitted effect of over 70% in size
#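 AlphaScreen: HP1-beta (50 nM) preformed 30 min with biotin-H3(1-18)K9me3 peptide (50 nM) in PBS pH 7.4, 0.01% Tween-20. Compound added for 30 min at RT, then streptavidin donor/nickel chelate acceptor beads (10 ug/mL) for 30 min.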
# Numbers without * were called inactive; ? = inconclusive; · = no result given; [ ] = remark or other dose. Calls come from the whole dose curve; as a rule, active = well fitted curve in the direction sought with a large enough effect; inconclusive = small, poorly fitted or top-dose-only effect, or another doubt; inactive = no such curve, though single readings can be large; an effect the other way counts as inactive or inconclusive. Potency is the fitted concentration of half-maximal effect.
SMILES,JMJD2A Tudor inh,Sfp inh,G9a inh,BAZ2B block,HP1b chromo inh
CCN1CCCC(OC(=O)c2cc(-c3ccc(C)cc3)nc3ccccc23)C1 (stereo not drawn),18µM*,4%,?,·,13%
NNc1nc2c(Cl)ccc(Cl)c2s1,45µM*,5%,?,50µM*,-31%
CCCCCOc1ccccc1Cn1c(=O)oc2ccc(C)cc21,156%,·,185%[59 µM],248%,178%
CCOc1ccc(NC(=O)CN(C)C(=O)c2cccnc2Sc2ccc(Cl)cc2)cc1OCC,-18%,·,7%[0.501 µM],-23%,20%
CC(=O)NC(=S)NNC(=O)COc1ccc([N+](=O)[O-])cc1,-18%[11.4 µM],-18%,8.9µM*,8%,-1%
O=c1n(-c2cccc(Cl)c2)c(=O)n2n1CCC2,-4%,-16%,16%[59 µM],-36%,18%
COc1ccc(/C=C/C(=O)NC(=S)NNC(=O)c2cccnc2)cc1,-17%,21%,?,2%,10%
Cc1ccc(-c2nc(CS(=O)CC(=O)N3CCN(c4cccc(Cl)c4)CC3)c(C)o2)cc1 (stereo not drawn),?,·,?,25µM*,-16%
COc1ccc(CCNC(=O)c2c(O)nc3cc(C)ccn3c2=O)cc1OC,-15%,·,-10%[59 µM],-12%,26%
O=C(O)C(S)[C@@H](S)C(=O)O (stereo partly drawn),·,-90%,?,·,·
Cc1cc(N=NC(=O)c2ccccc2)ccc1O,-35%,50µM*,?,?,-23%
O=C(NCc1ccccc1)c1cc(S(=O)(=O)N2CCC3(CC2)OCCO3)ccc1F,-10%,13%,0%[59 µM],-20%,30%
Cc1ccc(CNC(=O)C2CCCN2C(=O)Nc2ccccc2)cc1 (stereo not drawn),-8%,14%,7%,4%,35%
CCc1c(C(=O)Nc2ccccc2)c(C)[nH]c(=S)c1C#N,7.1µM*,56µM*,1.6µM*,-8%,?
Cc1ccc(S(=O)(=O)Nc2cccc(C(=O)N3CCN(c4ccccc4O)CC3)c2)cc1F,-29%,·,50µM*,-12%,-12%
COc1ccc(-c2csc(NC(=O)Cc3ccccc3)n2)cc1OC,-15%,7%,6%[59 µM],1%,17%
CCOc1ccc(NC(=S)N(Cc2ccc(N(C)C)cc2)Cc2ccco2)cc1,16µM*,5%,40µM*,35µM*,?
O=C(Nc1ccccc1)c1ccc(-c2ccccc2)s1,-4%,-2%,?,·,36%
COc1ccccc1CNC(=O)C1CCN(c2nc3ccc(C)cc3[nH]2)CC1,-18%,·,1%[59 µM],-4%,17%[57 µM]
Cc1ccc(CNCc2ccc3c(c2)OCO3)cc1,1.4µM*,-3%,13µM*,?,?
CN(NC(=O)c1ccccc1)c1ncc(C(F)(F)F)cc1Cl,-16%,7%,1%,-3%,10%
CC(=O)N1CCN(CC(O)COc2ccc(Br)cc2)CC1 (stereo not drawn),18µM*,-22%,8.9µM*,56µM*,?
O=C(CN1CCN(c2ccccc2Cl)CC1)NC1CCCc2ccccc21 (stereo not drawn),1µM*,?,8.9µM*,20µM*,?
COc1ccc(CC(=O)N(C)CC(=O)Nc2cccc(F)c2)cc1S(=O)(=O)N1CCOCC1,1%,15%,?,-14%,28%
CCNC(=S)N(CCc1c(C)[nH]c2ccccc12)Cc1cc(OC)c(OC)c(OC)c1,?,1%,89µM*,50µM*,-8%
CC(C)C(=O)Nc1ccc2nn(-c3ccc(F)cc3)nc2c1,-6%,0%,?,6%,37%
COCC(C)n1c(COc2ccccc2F)nnc1SCC(=O)Nc1oc(C)c2c(C)n[nH]c(=O)c12 (stereo not drawn),-12%,·,10µM*,-18%,43%
COc1cc([N+](=O)[O-])ccc1NC(=O)CC1SC(=Nc2ccc(F)cc2)N(CCC2=CCCCC2)C1=O (stereo not drawn),-35%[57.1 µM],9%,50µM*,?,?
